# Laboratory results published in PubChem BioAssay.
# Biological target: Dickkopf-related protein 1 (Homo sapiens) (UniProt O94907)
# Experiment: small molecules binding DKK1 protein – biochemical, small-molecule microarray, 635 nm fluorescence scan, primary screen (AID 1106);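 note: score merges emission near 667 nm with signal to noise over three replicate slides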
# Details: higher = more signal
# Chain of Dickkopf-related protein 1 (Homo sapiens) (O94907 whole entry, looked up): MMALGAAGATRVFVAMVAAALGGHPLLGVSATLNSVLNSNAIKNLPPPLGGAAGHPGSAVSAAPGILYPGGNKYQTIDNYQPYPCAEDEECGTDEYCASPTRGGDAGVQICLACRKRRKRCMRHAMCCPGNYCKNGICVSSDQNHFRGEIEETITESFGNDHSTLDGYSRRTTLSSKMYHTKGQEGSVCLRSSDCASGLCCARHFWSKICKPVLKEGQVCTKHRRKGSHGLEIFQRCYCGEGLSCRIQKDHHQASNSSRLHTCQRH
row,Structure (SMILES),composite z-score
1,CCOC(=O)C[C@H]1[C@H](OC(=O)c2ccc(-c3ccccc3)cc2)[C@@H](NC(=O)c2ccccc2)c2cc(OCCCO)ccc2N1C(=O)c1ccc2ccccc2n1,0.234
2,O=c1cccc(-c2ccccc2Cl)o1,0.157
3,C=CCC(OC(C)=O)[C@@H]1[C@@H](N(Cc2cc3ccccc3o2)C(=O)Cc2ccc(OC)cc2)c2cc(OCCCO)ccc2N1C(=O)c1ccc2ccccc2c1 (stereo not given in full),-0.306
4,CS(=O)(=O)CCOC(=O)C1=CC(CCCO)=CC(c2ccc(CN3CCCC3)cc2)N(Cc2cccc(OC(F)(F)F)c2)C=C1C(=O)OCCS(C)(=O)=O (stereo not given),0.468
5,O=C1[C@@]23C=C(Br)[C@H](C[C@@H]2COC3)[C@]12CO2,-0.297
6,O=C(CS)NCCCCCNC(=O)[C@H]1C[C@H]2C(=O)NCC(=O)N2[C@H]1c1ccc(O)cc1,-0.887
7,CC(c1ccccc1)C(O)C1C=CC2C(=O)N(c3ccccc3)C(=O)C2N1Nc1ccccc1 (stereo not given),-0.0656
8,COC(=O)c1c(CC[C@@H](CO)NC(=O)NCCc2c[nH]c3ccccc23)oc(C(=O)Cc2ccccc2)c1C(=O)OC,0.263
9,O=C(O)[C@H]1C[C@H]2C(=O)N3CCC[C@H]3C(=O)N2[C@H]1c1ccc(O)cc1,-1.13
10,Cc1c(NC(=O)/C(C#N)=C/c2cccc([N+](=O)[O-])c2)c(=O)n(-c2ccccc2)n1C,0.561
11,CCOC(=O)C1=CCC(c2ccc(F)cc2)N(S(=O)(=O)c2ccc(C)cc2)C1 (stereo not given),0.127
12,COC(=O)C(CC#Cc1ccc2c(c1)[C@]1(C(=O)N2)[C@H](c2ccc(O)cc2)N2[C@H](c3ccccc3)[C@H](c3ccccc3)OC(=O)[C@H]2[C@@H]1C(=O)N1CCN(c2ncccn2)CC1)C(=O)OC,0.0879
13,O=C1O[C@H](c2ccccc2)[C@H](c2ccccc2)N2[C@H]1[C@@H](C(=O)NC[C@H](O)c1ccccc1)[C@]1(C(=O)Nc3ccccc31)[C@H]2c1ccc(O)cc1,0.964
14,COCCOC(=O)N1C(=O)[C@@]2(c3cc(C#Cc4ccc(OC)cc4)ccc31)[C@H](c1ccc(O)cc1)N1[C@H](c3ccccc3)[C@H](c3ccccc3)OC(=O)[C@H]1[C@@H]2C(=O)Nc1nc2ccccc2s1,0.446
15,CC(C)=CCCC(C)=CC(O)C1C=CC2C(=O)N(c3ccccc3)C(=O)C2N1Nc1ccc(C(C)C)cc1 (stereo not given),-0.609
16,O=C(O)[C@H](Cc1ccccc1)n1cc(-c2ccccc2)nn1,0.31
17,COC(=O)C(CC#Cc1ccc2c(c1)[C@]1(C(=O)N2)[C@H](c2ccccc2OCCO)N2[C@H](c3ccccc3)[C@H](c3ccccc3)OC(=O)[C@H]2[C@@H]1C(N)=O)C(=O)OC,-0.221
18,[N-]=[N+]=Nc1ccccc1C[C@]1(C(=O)NCC(O)CO)N=C(c2ccc(OCCCO)cc2)O[C@H]1c1ccccc1 (stereo not given in full),-0.735

row,Structure (SMILES),composite z-score
1,Cc1ccc([C@H]2C(C(=O)O)=CCN2S(=O)(=O)c2ccc(C)cc2)cc1,-0.345
2,[N-]=[N+]=Nc1ccccc1C[C@]1(C(=O)NCc2ccccc2)N=C(c2ccc(OCCCO)cc2)O[C@H]1c1ccccc1N=[N+]=[N-],-0.245
3,CC(=O)NCCCC[C@@H]1NC(=O)[C@H]2C[C@@H](C(=O)O)[C@@H](c3ccc(O)cc3)N2C1=O,1.28
4,COCCOC(=O)N1C(=O)[C@@]2(c3cc(C#CC4(O)CCCCCC4)ccc31)[C@H](C(=O)Nc1nc3ccccc3s1)[C@H]1C(=O)O[C@H](c3ccccc3)[C@H](c3ccccc3)N1[C@@H]2c1ccccc1OCCO,0.287
5,COCC(=C=CC[C@H](O)c1cccc(OCCO)c1)C[C@H](O)c1cc(Cl)cc(Cl)c1O,0.551
6,[N-]=[N+]=Nc1ccccc1[C@H]1OC(c2ccc(OCCCO)cc2)=N[C@@]1(Cc1ccccc1)C(=O)N1CCOCC1,0.477
7,CCCCC(O)C1C=CC2C(=O)N(C)C(=O)C2N1N1CCCCC1 (stereo not given),0.0003
8,COc1ccc(NC(=O)O[C@H]2[C@H](OC(=O)c3cc4ccccc4[nH]3)[C@@H](OC(=O)c3cc4ccccc4[nH]3)[C@@H](OC)O[C@@H]2CO)cc1,-0.011
9,CN1C(=O)C2C=CC(C(O)c3c(F)cccc3Cl)N(NC(=O)OC(C)(C)C)C2C1=O (stereo not given),-0.438
10,O=C(CS)NCCCCCNC(=O)[C@@H]1C[C@@H]2C(=O)NCC(=O)N2[C@@H]1c1ccc(O)cc1,-0.109
11,COc1ccccc1CN1C(=O)c2ccccc2[C@@]2(Cc3ccccc3N(CCCN(C)C)C2=O)[C@@H]1c1ccc(CO)cc1,1.05
12,[N-]=[N+]=NCc1ccccc1C[C@@]1(C(=O)NCC(O)CO)N=C(c2ccc(OCCCO)cc2)O[C@@H]1c1ccccc1 (stereo not given in full),-1.58
13,CCOC(=O)[C@H]1C/C=C/C[C@H](C(=O)OCC)C(=O)O[C@H]2[C@@H](OC)O[C@H](CO)[C@@H](OC(=O)c3ccc(Br)cc3)[C@@H]2OC1=O,0.34
14,O=C1OCC=C[C@H]2OC34C=CCN(Cn5nnc6ccccc65)C(=O)[C@H]3N(CCCCCO)C(=O)[C@@H]4[C@@H]12 (stereo not given in full),-1.29
15,COCC(=C=CC[C@H](O)c1cccc(OCCO)c1)CCO,0.0241
16,O=C1NC(=O)C2C1C=CC(C(O)c1ccc(I)cc1)N2Nc1ccc(Cl)cc1Cl (stereo not given),-0.235
17,COC(=O)[C@@]1(Cc2ccccc2)[C@H]2c3cc(C(=O)N(C)C)n(CCc4c[nH]c5ccc(O)cc45)c3C[C@H]2CN1C(=O)c1ccccc1,-0.0414
